Data taken from PubChem BioAssay AID686978 (National Center for Advancing Translational Sciences (NCATS), 2013).
In all, about 420,000 compounds went through this assay and about 64,000 (15%) were called active. Another 27% or so got no clear call; they are omitted. Calls follow the shape of the dose curve; as a rule, active = well fitted inhibition curve with a large enough effect; inconclusive = small, poorly fitted or top-dose-only effect; inactive = flat fitted curve, though single readings scatter. The list is a sample of the results. Entries that show only a call come without a potency.

test: qHTS for Inhibitors of human tyrosyl-DNA phosphodiesterase 1 (TDP1): qHTS in cells in absence of CPT; details: DT40 Tdp1-/- hTDP1 cells, no CPT, ATP luminescence, 48 h; activity change, negative = growth inhibition: at 46.2 µM (top of the series); also: nearly all actives have a fitted effect of over 55% in size
Method in brief: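 Chicken DT40 Tdp1-/- cells stably complemented with human TDP1 were seeded at 400 cells/well with DMSO in place of 20 nM camptothecin. After compound pinning, cells grew at least 48 hr at 37 °C; viability read by CellTiter-Glo luminescence.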
Potency is read from the fitted curve at half-maximal effect.

| SMILES | Potency |
| --- | --- |
| Cc1nn(-c2ccccc2)c(C)c1NC(=O)COC(=O)c1cc(Cl)ccc1O | inactive |
| COc1ccc(S(=O)(=O)N2CCN(CC(=O)N3CCOCC3)CC2)cc1OC | inactive |
| COCCOC(=O)C1=C(C)NC(=O)NC1c1cc2c(cc1Br)OCO2 (configuration not stated) | inactive |
| CCn1c(C)cc(=O)cc1-c1ccc(Cl)cc1 | inactive |
| C=CC(COCc1ccccc1)N(CC(=O)OC)S(=O)(=O)c1cc(Br)ccc1OC (configuration not stated) | 25.9 µM (active) |
| C=CCN1CC(C)/C(=N\O)CC1C (configuration not stated) | inactive |
| Fc1ccc(-c2ccc(CNCc3ccccn3)o2)cc1Cl | 20.6 µM (active) |
| COc1cc(S(=O)(=O)N2CCN(C(=O)C3CC3)CC2)ccc1NC(C)=O | inactive |
| Cn1c(C(=O)N2CCCC(C(=O)NCc3ccccc3)C2)cc2sccc21 (configuration not stated) | inactive |
| COc1ccc(NC(=O)CCCN2C(=O)C(c3ccccc3)Oc3cccnc32)cc1 (configuration not stated) | inactive |
| Cc1ccc(OCCCC(=O)N2CCOCC2)c(C)c1 | inactive |
| COc1ccc(S(=O)(=O)NCc2cccn2Cc2cccc(C)c2)cc1 | inactive |
| CCOC(=O)Cc1csc(NC(=O)CSc2ccc(Br)cc2)n1 | 16.4 µM (active) |
| COC(=O)C(C)n1cnc2c(nnn2-c2cccc(Cl)c2)c1=O (configuration not stated) | inactive |
| CCc1ccc(C2C(C(=O)Nc3ccccc3)=C(C)Nc3c(C(=O)Nc4ccc(C)cc4)cnn32)cc1 (configuration not stated) | 23.1 µM (active) |
| CCOC(=O)N1CCC(N2CCOc3ccc(CN4CCC(O)(c5cccnc5)CC4)cc3C2)CC1 | inactive |
| COc1ccc(CNc2ncnc3ccccc23)cc1 | 0.651 µM (active) |
| CCCCC(c1nnnn1CS(=O)(=O)c1ccc(C)cc1)N1CCC(C(N)=O)CC1 (configuration not stated) | inactive |
| COc1ccc(CC(=O)n2nc(-c3cccnc3)nc2N)cc1 | inactive |
| O=C(CCS(=O)(=O)c1cccc2nsnc12)N1CCN(c2ccccc2F)CC1 | inactive |
| COc1ccccc1CCC(=O)OCC(=O)N1CCN(S(=O)(=O)c2ccc(C)cc2C)CC1 | 23.1 µM (active) |
| COc1ccc(OC)c(C2C3=C(N=c4s/c(=C\c5cccc(O)c5)c(=O)n42)c2ccccc2CC3)c1 (configuration not stated) | 25.9 µM (active) |
| C=CCNc1nc(C)nc(OC)n1 | inactive |
| CCOc1ccc(/C=C(\C#N)c2nc3ccccc3c(=O)[nH]2)cc1OC | inactive |

| SMILES | Potency |
| --- | --- |
| O=C(C=CC(=O)Nc1ccc(F)cc1F)Nc1ccc(F)cc1F | inactive |
| C=CCNC(=O)C1CC=CCC1C(=O)O (configuration not stated) | inactive |
| CC[C@]12c3[nH]c4ccc(Cl)cc4c3CCN1C(=O)[C@@H](CC(=O)NCCN1CCOCC1)C[C@@H]2C(=O)N1CCN(C(=O)C2CC2)CC1 | inactive |
| CCN1CCCC1Cn1cnc2c([nH]c3cc(OC)ccc32)c1=O (configuration not stated) | inactive |
| COc1ccc(CNC(=O)C[C@H]2C[C@H](C(=O)N3CCOCC3)[C@@]3(CCC4CCCC4)c4[nH]c5ccc(Cl)cc5c4CCN3C2=O)cc1OC | 18.4 µM (active) |
| Cc1cccn2c(=O)c3cc(C(=O)NCCN4CCOCC4)c(=N)n(Cc4cccnc4)c3nc12 | 8.2 µM (active) |
| CCc1ccc(NC(=O)CN2C(=O)CSC2=O)cc1 | inactive |
| Cc1noc(C)c1-c1nc(Nc2ccccc2)c2ccccc2n1 | inactive |
| COc1ccccc1NC(=O)N(O)C1(C#N)CCCCC1 | inactive |
| O=C(CN1CCc2ccccc21)NC(c1ccccc1)c1ccccc1 | inactive |
| Cc1ccc(-c2cn3c(n2)sc2cc(C(=O)NCc4cccs4)ccc23)c(C)c1 | 18.4 µM (active) |
| COc1ccc(S(=O)(=O)N2CCCCCC2)cc1NC(=O)Cc1ccc(OC)c(OC)c1 | inactive |
| O=C(Cc1ccccc1)NNS(=O)(=O)c1ccc([N+](=O)[O-])cc1 | inactive |
| CCCCCCn1c(CN2CCCCC2)nc2c1c(=O)n(C)c(=O)n2C | 20.6 µM (active) |
| Cc1cc(NC(=O)CSc2nc(C(C)C)nc3sc4c(c23)CCC(C)C4)no1 (configuration not stated) | 23.1 µM (active) |
| CSc1ccccc1NC(=O)COC(=O)CCCOc1ccc(C)cc1 | inactive |
| CC(C)CNc1ncnc2c1nnn2C | inactive |
| CCOC(=O)C1=C(NC(=S)NC(=O)c2ccccc2)c2ccccc2CC1(C)C | inactive |
| CCC(C)NC(=O)CSC1=Nc2ccccc2C2=NC(CCC(=O)NCc3ccco3)C(=O)N12 (configuration not stated) | inactive |
| C=CC[n+]1c(-c2ccc(C)cc2)csc1NNC(=O)Nc1ccccc1 | 9.2 µM (active) |
| CCOc1ccccc1NC(=O)CCS(=O)(=O)c1cccc2nsnc12 | inactive |
| O=C(CCC(=O)OCc1ccc(Cl)cc1)Nc1ccccc1 | inactive |
| CCC(C)NC(=O)c1cc(Cl)ccc1OC (configuration not stated) | inactive |
| CC(=O)c1cnc(SCCN2C(=O)c3ccccc3C2=O)nc1C | inactive |

| SMILES | Potency |
| --- | --- |
| C/C=C/C1=C(C(=O)O)N2C(=O)[C@@H](NC(=O)[C@H](N)c3ccc(O)cc3)[C@H]2SC1 | inactive |
| CCN(CC(=O)Nc1c(F)cccc1F)C(=O)c1cnc(C)cn1 | inactive |
| CC(C)Sc1nc(N)nc2c1ncn2C1OC(CO)C(O)C1O (configuration not stated) | inactive |
| CN(C)C(CNC(=O)Cc1ccc([N+](=O)[O-])cc1)c1ccccc1 (configuration not stated) | inactive |
| C=CC[C@H](CC(=O)NCCO)C(=O)N[C@@H](COC(=O)[C@@H](CC=C)Cc1ccc(F)cc1)Cc1c[nH]c2ccccc12 | 23.1 µM (active) |
| NS(=O)(=O)c1ccc(CCNC(=O)CN2C(=O)c3ccccc3S2(=O)=O)cc1 | inactive |
| N#CCCCn1c(O)c(N=NC(=O)C(O)c2ccccc2)c2ccccc21 (configuration not stated) | inactive |
| O=C(COC(=O)c1ccccc1)c1ccc2c(c1)OCCO2 | inactive |
| S=c1[nH]nc2c3c4c(sc3ncn12)CCCC4 | inactive |
| CC(C)OCCCNc1ncnc2c1[nH]c1ccc(F)cc12 | 2.91 µM (active) |
| OCCN1CCOCCOCCN(CCO)CCN(CCO)CC1 | inactive |
| CCOc1ccccc1NC(=O)CCc1nnc2ccc(NCc3ccco3)nn12 | inactive |
| Cc1ccc(NC(=O)Nc2cccc(C(F)(F)F)c2)nc1 | inactive |
| Cc1nc2c(-c3ccc(F)cc3)c(C)nn2c(C)c1CCC(=O)N1CCN(c2ccccn2)CC1 | inactive |
| O=C(NCc1ccccc1)C(c1ccc(F)cc1)N1CCN(C(=O)C2CCCO2)CC1 (configuration not stated) | inactive |
| CN(C(=O)CN1C(=O)NC(C)(CCc2ccccc2)C1=O)c1ccccc1 (configuration not stated) | inactive |
| Cc1c(Cl)cccc1NC(=S)NCC(O)c1ccccc1 (configuration not stated) | inactive |
| CC(=O)c1ccc(S(=O)(=O)N2CCC3(CC2)OCCO3)cc1 | inactive |
| CN(CCc1ccccn1)C(=O)CCC1CCCN(Cc2ccccc2OC(F)F)C1 (configuration not stated) | inactive |
| CCN(CC)c1ccc(C(=O)Nn2c(C)nc3ccccc3c2=O)cc1 | inactive |
| O=C(CN1C(=O)CCC1=O)Nc1ccc(S(=O)(=O)N2CCOCC2)cc1 | inactive |
| CCOC(=O)/C(C#N)=C/c1ccc(N2CCCCC2)cc1 | inactive |
| CS(=O)(=O)Nc1ccccc1C(=O)OCC(=O)NC1CC1 | inactive |
| O=C(Cn1c(=O)sc2ccccc21)Nc1nc2c(s1)CCCC2 | inactive |
